CYP2C19 activ: human CYP2C19 activators, primary screen, biochemical, luminescence; recombinant CYP2C19, luciferin-H EGE luminescence; stronger effect = higher value; 0 = fully inhibited enzyme, 1 = untreated enzyme; activation factor at 5 µM; 96,000 tested, under 10 active;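 active = activation factor of at least 2 at 5 µM in the primary screen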
Target sequence (P33261 whole entry, looked up): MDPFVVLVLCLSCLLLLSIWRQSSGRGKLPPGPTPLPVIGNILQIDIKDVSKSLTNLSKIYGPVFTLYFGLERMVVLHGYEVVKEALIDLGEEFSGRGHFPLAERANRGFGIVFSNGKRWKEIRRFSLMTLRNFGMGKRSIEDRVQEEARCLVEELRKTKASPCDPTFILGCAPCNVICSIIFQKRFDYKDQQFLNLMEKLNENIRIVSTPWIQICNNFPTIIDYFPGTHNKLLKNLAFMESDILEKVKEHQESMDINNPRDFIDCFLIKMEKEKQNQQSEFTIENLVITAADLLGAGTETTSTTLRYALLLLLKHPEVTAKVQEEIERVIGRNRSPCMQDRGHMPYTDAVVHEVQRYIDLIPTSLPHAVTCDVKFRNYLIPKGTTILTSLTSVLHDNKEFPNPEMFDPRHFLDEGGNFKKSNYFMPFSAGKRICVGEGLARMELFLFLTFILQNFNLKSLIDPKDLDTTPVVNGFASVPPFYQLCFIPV
CYP2C9 activ: human CYP2C9 activators, primary screen, biochemical, luminescence; AID 1024, 2008; hit rate 1.4% among 96,000; activation factor at 5 µM; recombinant CYP2C9, luciferin-H conversion; stronger effect = higher value; factor 1 = untreated enzyme, 0 = blocked; Cytochrome P450 2C9 (Homo sapiens), P11712;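 active = activation factor of 2 or more for CYP2C9 at a 5 µM dose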
CYP2C19 inhib: blockers of cytochrome P450 2C19 activity – biochemical, luminescence, ADME assay, primary screen; P33261; CYP2C19 Supersomes, luciferin-H EGE luminescence, 30 min; inhibition, % at 5 µM; hit rate 21% among 96,000; AID 778, 2007;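 active = CYP2C19 inhibition above a set limit at 5 µM in the primary screen, cut at about 50% in these data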
CYP2C9 inhib: blockers of cytochrome P450 2C9 activity – biochemical, luminescence, ADME assay, primary screen; P11712; CYP2C9 Supersomes, luciferin-H conversion; inhibition, % at 5 µM; hit rate 20% among 96,000;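 active = blocking of liver enzyme CYP2C9 beyond about 50% at 5 µM, limit read from the data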
PTK2B oligo ant: antagonists of Pyk2 self-association, primary screen, Q293 cells, FERM NanoBiT luminescence, HTS; Protein-tyrosine kinase 2-beta (Homo sapiens), Q14289; stronger effect = lower value; z-score (the deposit names both 25 µM and 10 µM); hit rate 0.83% among 99,000;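 active = Z-score of -3 or lower, scaled per plate to the spread of control and sample wells; inactive = z-score above -3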;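 also: negative z-score means lost luminescence so less FERM oligomerization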
Cav32 inh: Cav3.2 calcium influx blockers – cell-based, Fluo-4 calcium fluorescence, FDSS, MLSMR library, primary screen; Voltage-dependent T-type calcium channel subunit alpha-1H (Homo sapiens), O95180; hit rate 4% among 100,000; AID 449739, 2010; Cav3.2-expressing cells; stronger effect = lower value; B-score at 10 µM;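 active = single-dose well whose peak fluorescence ratio is a statistical outlier from its plate by either plate-standardised score or position-corrected B-score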
Each line names hits and unclear results; the compound was inactive in the other large screens. In the library only some 27% were active in any assay of this set; here they are far more common.

CCOc1ccc2nc(NC(=O)CSc3ccc(Cl)cc3)sc2c1	CYP2C9 inhib 63
COc1cccc(-n2c(SCc3cc(=O)oc4cc(O)c(O)cc34)nc3ccccc3c2=O)c1	none (no result: CYP2C19 activ, CYP2C9 activ, CYP2C19 inhib, CYP2C9 inhib, Cav32 inh)
O=C(NCCC1=CCCCC1)C1CCN(S(=O)(=O)c2cccc3nsnc23)CC1	none (no result: CYP2C19 activ, CYP2C9 activ, CYP2C19 inhib, CYP2C9 inhib)
COC(=O)c1ccccc1NC(=O)CSc1nnc(-c2ccncc2)o1	CYP2C19 inhib 68
CCC(C)NC(=O)C1CCCN(S(=O)(=O)c2ccc(-n3cnnn3)cc2)C1 (stereo unspecified)	none
COC(=O)c1cc(NC(=O)CN(c2ccccc2OC)S(=O)(=O)c2ccccc2)ccc1Cl	CYP2C19 inhib 52.5, CYP2C9 inhib 96.8
CC1=NOC(=O)/C1=C/c1ccc(-c2ccc(Cl)cc2)o1	CYP2C19 inhib 76, CYP2C9 inhib 68
O=C(O)c1ccc(-c2ccccc2)[nH]1	CYP2C19 inhib 72 (no result: Cav32 inh)
CC(C)Cn1cc(C(=O)N2CCN(c3ccccn3)CC2)c2c3ccccc3n(C)c2c1=O	CYP2C9 inhib 78
O=C(CSc1ncc(-c2ccc(F)cc2)n1Cc1ccco1)Nc1ccc2c(c1)OCO2	CYP2C9 inhib 73, Cav32 inh -4.8
C=CCN(c1ccccc1)S(=O)(=O)c1ccc2c(c1)oc(=O)n2C	CYP2C19 inhib 86.9 (no result: PTK2B oligo ant)
Cc1csc(NC(=O)CSc2nnc(Cn3c(=O)sc4ccccc43)n2-c2ccccc2)n1	CYP2C9 inhib 60.7 (no result: PTK2B oligo ant)
CC(=O)SC(C)CC(=O)Nc1ccccc1 (stereo unspecified)	CYP2C19 inhib 70.8
O=C(NCc1ccco1)C(c1ccccc1)N(CC1CCCO1)C(=O)Cn1nnc2ccccc21 (stereo unspecified)	none (no result: CYP2C19 activ, CYP2C9 activ, CYP2C19 inhib, CYP2C9 inhib, Cav32 inh)
O=C(Nc1ccc(Cl)cc1)N1CCSCC1	CYP2C19 inhib 60 (no result: Cav32 inh)
CCn1c(=O)n(CC)c2cc(S(=O)(=O)N3CCOCC3)ccc21	none
O=C(CCS(=O)(=O)c1cccs1)N1CCN(c2ccc(F)cc2)CC1	CYP2C19 inhib 72
O=C1CCCN1CC(CN1CCOCC1)Sc1nc2ccccc2c(=O)n1-c1ccccc1 (stereo unspecified)	CYP2C19 inhib 88.1, CYP2C9 inhib 92.8 (no result: Cav32 inh)
CC(C)Cn1cnc2c(c1=O)c1nc3ccccc3nc1n2Cc1ccc2c(c1)OCO2	CYP2C9 inhib 50.5 (no result: PTK2B oligo ant)
Cc1cc(S(=O)(=O)N2CCCC2)ccc1OCC(=O)N1CCOCC1	none
CCCc1cc(NCCCN2CCOCC2)n2c(nc3ccccc32)c1C#N	none (no result: CYP2C19 activ, CYP2C9 activ, CYP2C19 inhib, CYP2C9 inhib)
CSc1ccc(CNc2ccccn2)cc1	CYP2C19 inhib 63.2
Cc1ccc2oc(-c3ccc(NC(=O)c4ccc5c(c4)OCO5)cc3)nc2c1	none (no result: CYP2C19 activ, CYP2C9 activ, CYP2C19 inhib, CYP2C9 inhib)
O=C(NCCN1CCN(C(=O)c2cccs2)CC1)C(=O)Nc1ccc(Br)cc1	none
CCc1nnc(NC(=O)C2COc3ccccc3O2)s1 (stereo unspecified)	CYP2C9 inhib 56
COCCN1Cc2cccc(C(=O)Nc3cccc(C)c3C)c2C1=O	none
S=C(Nc1ccc(Cl)cc1)c1sc(N2CCCCC2)nc1N1CCOCC1	none (no result: CYP2C19 activ, CYP2C9 activ, CYP2C19 inhib, CYP2C9 inhib, Cav32 inh)
COc1ccc(NCC(=O)Nc2ccc(C#N)cc2)cc1Cl	CYP2C19 inhib 68.6, CYP2C9 inhib 69.1
Cc1cc2c(cc1C)CSC(c1c(O)ccc3ccccc13)SC2	CYP2C19 inhib 81, CYP2C9 inhib 99
c1ccc(COCCN2CCN(CCOCc3ccccc3)CC2)cc1	CYP2C19 inhib 56.8
CN1CSC2=C(C#N)C(c3cccc(OCc4ccccc4)c3)CC(=O)N2C1 (stereo unspecified)	CYP2C9 inhib 84 (no result: PTK2B oligo ant)
O=C(Cn1nnc(-c2ccc(Cl)cc2)n1)NC1CC2CCC1C2 (stereo unspecified)	Cav32 inh -4.59
CCOC(=O)c1ccc2c(c1)nc(C1CCN(S(=O)(=O)c3cccs3)CC1)n2CC	CYP2C19 inhib 84, CYP2C9 inhib 87
O=C(/C=C/c1ccccc1)NC(NC(=S)Nc1cc(Cl)ccc1Cl)C(Cl)(Cl)Cl (stereo unspecified)	CYP2C9 inhib 87
Cc1c(OC(=O)CNC(=O)OC(C)(C)C)ccc2c3c(c(=O)oc12)CCC3	CYP2C9 activ 2.7
O=C(CCS(=O)(=O)c1cccc2nonc12)N1CCN(c2ccc(F)cc2)CC1	CYP2C9 activ 2
O=C(CSc1nc2c(c(=O)n1-c1ccc(Cl)cc1)SCC2)N1CCCC1	none
O=C(NCc1ccco1)C1CCCN(S(=O)(=O)c2cccc3cccnc23)C1 (stereo unspecified)	CYP2C9 activ 4.1, CYP2C19 inhib 70 (no result: PTK2B oligo ant)
CCCCC(=O)Nc1ncc(Br)s1	CYP2C19 inhib 76
O=C(Oc1ccc(-c2cnc3ccccc3n2)cc1)c1ccc(Br)o1	CYP2C19 inhib 58
O=S(=O)(N/N=C/c1ccc2c(c1)OCCO2)c1ccccc1	none
CC(=O)Oc1ccc(/C=N/NC(=O)C2CCCN2S(=O)(=O)c2ccc(Cl)cc2)cc1 (stereo unspecified)	none
CC(Sc1nc(-c2ccccc2)cc(C(F)(F)F)n1)C(=O)N1CCCCC1 (stereo unspecified)	CYP2C9 inhib 58.0
CC(=O)c1c(C(C)=O)c(C)n(C2CCCCC2)c1C	none (no result: CYP2C19 activ, CYP2C9 activ, CYP2C19 inhib, CYP2C9 inhib)
CCS(=O)(=O)n1nc(-c2ccccc2)nc1NCc1ccco1	none (no result: CYP2C19 activ, CYP2C9 activ, CYP2C19 inhib, CYP2C9 inhib)
CCOC(=O)c1ccc(CNCc2ccc(C)cc2)cc1	none (no result: CYP2C19 activ, CYP2C9 activ, CYP2C19 inhib, CYP2C9 inhib, Cav32 inh)
O=C(c1ccccc1)c1cnc(Nc2ccccc2Cl)s1	CYP2C19 inhib 54
CCOC(=O)c1sc(NC(=O)CSc2nc3c(c(=O)n2-c2ccc(F)cc2)SCC3)c(C(=O)OCC)c1C	none (no result: CYP2C19 activ, CYP2C9 activ, CYP2C19 inhib, CYP2C9 inhib, PTK2B oligo ant)
COc1ccccc1NC(=O)COc1cc(C)nc(C(C)C)n1	none
O=C(c1cn(CC(=O)N2CCCCC2)c2ccccc12)C1CC1	CYP2C19 inhib 52
Cc1ccc(NC(=O)CSC2=Nc3ccccc3C3CC=NN23)c(C)c1 (stereo unspecified)	CYP2C19 inhib 93
COc1ccc(-c2noc(CCC(=O)N3CCC(C)CC3)n2)cc1	none
CC(C)CC(=O)Nc1ccccc1Oc1ccccc1	none
CN(Cc1ccccc1)c1ccc(S(=O)(=O)N2CCOCC2)cn1	none
O=C(COC(=O)c1ccc(=O)n(Cc2ccccc2)n1)Nc1ccc2c(c1)OCCO2	none
COc1cc2c(cc1OC)C(C)N(C(=O)CCN1C(=O)C3C4C=CC(C4)C3C1=O)CC2 (stereo unspecified)	none (no result: Cav32 inh)
c1ccc(-c2cc(-c3nc(-c4ccccn4)no3)c3ccccc3n2)cc1	none (no result: CYP2C19 activ, CYP2C9 activ, CYP2C19 inhib, CYP2C9 inhib)

Bioassay records deposited in PubChem by several laboratories.
